# Data reported in PubChem BioAssay (Tox21).
# Several values for one entry are separate records, joined by “and”; a condition that tells them apart may be missing. Equal values may be shown once. Some compounds were tested as several samples or in several runs, with calls that do not always agree. Activity calls are given as the source filed them. Entries that show only a call come without a potency. Unless noted, calls follow the shape of the dose curve; as a rule, active = well fitted curve in the direction sought with a large enough effect in the repeat runs; inconclusive = weak or mixed curves; inactive = no such curve, though single readings can be large; an effect the other way counts as inactive or inconclusive.
# Key:
# [1] = qHTS assay to identify small molecule antagonists of the estrogen receptor alpha (ER-alpha) signaling pathway - cell viability counter screen (AID 743074; calls by dose curve;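 also: HEK293 cells carrying ER-alpha-UAS-bla reporter stimulated with 17beta-estradiol; nearly all actives have a fitted effect of over 45% in size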)
# [2] = qHTS assay to identify small molecule antagonists of the estrogen receptor alpha (ER-alpha) signaling pathway using the BG1 cell line - cell viability counter screen (AID 743081);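 also: compound given together with 17beta-estradiol as the ER stimulus; nearly all actives have a fitted effect of over 45% in size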
# [3] = molecular target: Aromatase (Homo sapiens) (UniProt P11511); test: qHTS assay to identify aromatase inhibitors (AID 743083); also: nearly all actives have a fitted effect of over 55% in size
# [4] = qHTS assay to identify aromatase inhibitors - cell viability counter screen (AID 743084);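 also: cells stimulated with testosterone during compound exposure; nearly all actives have a fitted effect of over 55% in size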
# [5] = molecular target: Aryl hydrocarbon receptor (Homo sapiens) (UniProt P35869); test: qHTS assay to identify small molecule that activate the aryl hydrocarbon receptor (AhR) signaling pathway (AID 743085);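 also: HG2L7.5c1 human HepG2 liver cells with stably integrated DRE-driven firefly reporter; nearly all actives have a fitted effect of over 15% in size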
# In short: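 Steps: seed HepG2-AhR-luc cells; allow 5 h at 37C; pin-transfer test compound or vehicle; incubate 24 h at 37C; add viability dye (30 min, 37C) and read fluorescence; add luciferase substrate (30 min, RT) and read luminescence.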
# [6] = qHTS assay to identify small molecule that activate the aryl hydrocarbon receptor (AhR) signaling pathway - cell viability counter screen (AID 743086);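 also: HepG2 liver cells carrying the AhR DRE luciferase reporter; nearly all actives have a fitted effect of over 45% in size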
# In short: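 Cytotoxicity counter screen: CellTiter-Fluor signal (30 min, 37 C) in 4000 HepG2 cells/well carrying the DRE-luciferase reporter, following 24 h compound exposure at 37 C.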
# [7] = qHTS assay for small molecule agonists of the antioxidant response element (ARE) signaling pathway - cell viability counter screen (AID 743203; calls by dose curve; also: nearly all actives have a fitted effect of over 55% in size)
# In short: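 ATP content via CellTiter-Glo luminescence served as the viability measure. Cells: ARE-bla HepG2, 2,000 per well. Exposure: 16 hrs, 37C/5% CO2.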
# [8] = qHTS assay for small molecule activators of the heat shock response signaling pathway - cell viability counter screen (AID 743209); also: nearly all actives have a fitted effect of over 50% in size
# In short: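 Compounds dissolved in DMSO were added to overnight-plated HSE-bla HeLa cells and left 5 h at 37 C. Cell viability was quantified by luminescence using CellTiter-Glo.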
# [9] = qHTS assay for small molecule activators of the heat shock response signaling pathway (AID 743210; active = well fitted activation curve with a large enough effect in the signal ratio in the repeat runs, with a control signal flat, not every such curve was filed as active; inconclusive = weak or mixed curves; the % refers to the signal ratio)
# In short: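 Compound exposure lasted 5 h at 37 C in HeLa cells carrying a heat-shock-element-driven beta-lactamase reporter. Read-out: fluorescence intensity after 2.5 h room-temperature loading with LiveBLAzer B/G FRET substrate.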
# [10] = system: thyroid hormone receptor (rat, GH3 cells); test: qHTS assay to identify small molecule agonists of the thyroid receptor (TR) signaling pathway (AID 743066; calls by dose curve)
# [11] = molecular target: Estrogen receptor (Homo sapiens) (UniProt P03372); test: qHTS assay to identify small molecule antagonists of the estrogen receptor alpha (ER-alpha) signaling pathway (AID 743069; active = well fitted curve in the direction sought with a large enough effect in the signal ratio in the repeat runs, not every such curve was filed as active; inconclusive = weak or mixed curves, or effect the other way; inactive = no such curve, though single readings can be large or run the other way; the % refers to the signal ratio; also: potency is read from the fitted curve at half-maximal effect)
# In short: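 Antagonist mode: compounds in DMSO were co-added with 17beta-estradiol to ER-alpha-bla HEK293 cells (2% charcoal-stripped serum) and left 18 h at 37C. Reporter inhibition was measured as FRET fluorescence after 2 h LiveBLAzer substrate at room temperature.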
# [12] = molecular target: Estrogen receptor (Homo sapiens) (UniProt P03372); test: qHTS assay to identify small molecule agonists of the estrogen receptor alpha (ER-alpha) signaling pathway (AID 743075; calls by dose curve;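 also: HEK293 GripTite cells with ER-alpha and UAS-driven beta-lactamase reporter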; also: potency is read from the fitted curve at half-maximal effect)
# [13] = molecular target: Estrogen receptor (Homo sapiens) (UniProt P03372); test: qHTS assay to identify small molecule agonists of the estrogen receptor alpha (ER-alpha) signaling pathway using the BG1 cell line (AID 743079); conditions: BG1Luc4E2 cells, ERE-luciferase agonist, 22 h; activation: at 70.3 µM (top of the series) unless noted; also: nearly all actives have a fitted effect of over 20% in size; also: potency is read from the fitted curve at half-maximal effect
# [14] = qHTS assay to identify small molecule antagonists of the estrogen receptor alpha (ER-alpha) signaling pathway using the BG1 cell line (AID 743080; calls by dose curve;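 also: BG1 cells stimulated with 17beta-estradiol alongside compound; nearly all actives have a fitted effect of over 25% in size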; also: potency is read from the fitted curve at half-maximal effect)
# In short: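 Seeding, 24 h rest, compound transfer from DMSO, 17beta-estradiol addition, 21.5 h incubation, CellTiter-Fluor (30 min, 37 C), then ONE-Glo (30 min, room temperature): this sequence was run on BG1-Luc-4E2 reporter cells.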
# [15] = molecular target: Peroxisome proliferator-activated receptor gamma (Homo sapiens) (UniProt P37231); test: qHTS assay to identify small molecule agonists of the peroxisome proliferator-activated receptor gamma (PPARg) signaling pathway (AID 743094; active = well fitted activation curve with a large enough effect in the signal ratio in the repeat runs, not every such curve was filed as active; inconclusive = weak or mixed curves, or effect the other way; inactive = no such curve, though single readings can be large or run the other way; the % refers to the signal ratio)
# In short: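 Agonism was assessed in a beta-lactamase reporter system, HEK293H cells with a stably integrated UAS-bla construct under PPARg control; the 17 h treatment at 37C preceded a 1 h room-temperature FRET substrate read.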
# [16] = molecular target: Peroxisome proliferator-activated receptor gamma (Homo sapiens) (UniProt P37231); test: qHTS assay to identify small molecule antagonists of the peroxisome proliferator-activated receptor gamma (PPARg) signaling pathway (AID 743191; calls by dose curve; also: nearly all actives have a fitted effect of over 30% in size)
# In short: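 Beta-lactamase reporter under UAS control in HEK293H PPARg-bla cells; compound treatment 17 h at 37C. Read-out: fluorescence intensity after 1 h room-temperature incubation with LiveBLAzer B/G FRET substrate.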
# [17] = qHTS assay for small molecule agonists of the antioxidant response element (ARE) signaling pathway (AID 743202; active = well fitted activation curve with a large enough effect in the signal ratio in the repeat runs, not every such curve was filed as active; inconclusive = weak or mixed curves, or effect the other way; inactive = no such curve, though single readings can be large or run the other way; the % refers to the signal ratio; also: potency is read from the fitted curve at half-maximal effect)
# In short: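 After 16 hours of compound treatment at 37 C, HepG2 cells with a stably integrated ARE-driven beta-lactamase reporter were loaded 2 hours at room temperature with LiveBLAzer B/G FRET substrate and fluorescence intensity measured.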
# [18] = qHTS assay to identify small molecule antagonists of the thyroid receptor (TR) signaling pathway (AID 743065); also: nearly all actives have a fitted effect of over 55% in size
# In short: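 Antagonism measured as loss of luciferase signal in GH3 cells stably carrying a TRE-luciferase reporter, co-treated with compound and T3 (1 nM final) for 23.5 h at 37 C. Viability was read in the same well by CellTiter-Fluor.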
# [19] = qHTS assay to identify small molecule antagonists of the peroxisome proliferator-activated receptor gamma (PPARg) signaling pathway - cell viability counter screen (AID 743194); conditions: Potency: co-treated with 50 nM rosiglitazone unless noted; also: nearly all actives have a fitted effect of over 55% in size
# In short: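 Viability was measured as CellTiter-Glo luminescence in GeneBLAzer PPARg UAS-bla HEK293H cells. These cells had been exposed 17 h at 37 C to compounds together with rosiglitazone at 50 nM final, with the beta-lactamase readout taken in the same wells.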
# Chain of Aryl hydrocarbon receptor (Homo sapiens) (P35869 whole entry, looked up): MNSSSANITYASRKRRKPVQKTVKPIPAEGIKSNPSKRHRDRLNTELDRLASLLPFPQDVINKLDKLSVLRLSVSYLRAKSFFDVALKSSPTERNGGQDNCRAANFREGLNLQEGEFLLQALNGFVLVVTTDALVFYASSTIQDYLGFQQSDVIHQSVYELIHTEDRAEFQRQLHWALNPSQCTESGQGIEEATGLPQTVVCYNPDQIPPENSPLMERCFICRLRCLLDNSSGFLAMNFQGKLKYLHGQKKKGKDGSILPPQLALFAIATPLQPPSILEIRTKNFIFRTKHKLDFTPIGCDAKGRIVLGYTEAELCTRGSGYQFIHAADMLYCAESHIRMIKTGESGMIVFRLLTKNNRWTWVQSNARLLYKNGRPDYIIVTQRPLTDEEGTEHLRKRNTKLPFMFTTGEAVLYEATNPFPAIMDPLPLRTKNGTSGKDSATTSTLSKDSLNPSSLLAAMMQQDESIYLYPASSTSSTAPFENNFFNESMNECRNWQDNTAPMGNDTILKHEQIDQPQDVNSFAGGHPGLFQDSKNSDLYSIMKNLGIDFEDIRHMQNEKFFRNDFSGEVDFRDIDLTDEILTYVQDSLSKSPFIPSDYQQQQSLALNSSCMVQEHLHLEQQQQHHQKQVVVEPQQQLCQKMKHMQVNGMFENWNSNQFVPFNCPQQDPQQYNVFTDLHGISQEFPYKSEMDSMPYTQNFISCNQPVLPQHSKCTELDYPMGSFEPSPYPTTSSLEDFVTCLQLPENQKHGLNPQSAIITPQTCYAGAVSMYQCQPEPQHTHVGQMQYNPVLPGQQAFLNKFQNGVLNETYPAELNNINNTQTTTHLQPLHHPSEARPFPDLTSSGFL
# Chain of Aromatase (Homo sapiens) (P11511 whole entry, looked up): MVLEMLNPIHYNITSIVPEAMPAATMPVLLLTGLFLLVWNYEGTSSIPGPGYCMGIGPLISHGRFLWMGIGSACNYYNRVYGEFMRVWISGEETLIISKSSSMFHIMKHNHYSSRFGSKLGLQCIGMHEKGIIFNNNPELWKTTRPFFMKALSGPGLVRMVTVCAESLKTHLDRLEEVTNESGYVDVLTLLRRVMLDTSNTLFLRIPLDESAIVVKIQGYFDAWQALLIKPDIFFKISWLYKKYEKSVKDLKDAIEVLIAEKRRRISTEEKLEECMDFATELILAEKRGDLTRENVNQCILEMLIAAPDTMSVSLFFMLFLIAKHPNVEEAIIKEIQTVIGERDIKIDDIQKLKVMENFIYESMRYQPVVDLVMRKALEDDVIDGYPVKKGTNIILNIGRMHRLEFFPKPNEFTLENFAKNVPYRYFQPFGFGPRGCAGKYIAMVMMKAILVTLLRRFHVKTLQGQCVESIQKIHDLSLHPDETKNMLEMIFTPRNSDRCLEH
# Chain of Peroxisome proliferator-activated receptor gamma (Homo sapiens) (P37231 whole entry, looked up): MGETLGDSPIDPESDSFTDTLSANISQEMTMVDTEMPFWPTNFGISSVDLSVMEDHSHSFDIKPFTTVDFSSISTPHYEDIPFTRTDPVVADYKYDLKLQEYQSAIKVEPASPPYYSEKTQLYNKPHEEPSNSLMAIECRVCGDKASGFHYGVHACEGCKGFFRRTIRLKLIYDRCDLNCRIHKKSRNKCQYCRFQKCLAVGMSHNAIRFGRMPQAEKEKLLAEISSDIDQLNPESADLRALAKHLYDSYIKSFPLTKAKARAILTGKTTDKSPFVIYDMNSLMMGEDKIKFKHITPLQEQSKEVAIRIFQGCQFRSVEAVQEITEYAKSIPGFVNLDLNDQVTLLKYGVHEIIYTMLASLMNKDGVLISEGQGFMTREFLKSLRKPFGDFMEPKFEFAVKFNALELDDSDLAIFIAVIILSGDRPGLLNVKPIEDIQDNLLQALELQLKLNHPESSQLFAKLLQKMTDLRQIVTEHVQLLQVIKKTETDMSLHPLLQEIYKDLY
# Chain of Estrogen receptor (Homo sapiens) (P03372 whole entry, looked up): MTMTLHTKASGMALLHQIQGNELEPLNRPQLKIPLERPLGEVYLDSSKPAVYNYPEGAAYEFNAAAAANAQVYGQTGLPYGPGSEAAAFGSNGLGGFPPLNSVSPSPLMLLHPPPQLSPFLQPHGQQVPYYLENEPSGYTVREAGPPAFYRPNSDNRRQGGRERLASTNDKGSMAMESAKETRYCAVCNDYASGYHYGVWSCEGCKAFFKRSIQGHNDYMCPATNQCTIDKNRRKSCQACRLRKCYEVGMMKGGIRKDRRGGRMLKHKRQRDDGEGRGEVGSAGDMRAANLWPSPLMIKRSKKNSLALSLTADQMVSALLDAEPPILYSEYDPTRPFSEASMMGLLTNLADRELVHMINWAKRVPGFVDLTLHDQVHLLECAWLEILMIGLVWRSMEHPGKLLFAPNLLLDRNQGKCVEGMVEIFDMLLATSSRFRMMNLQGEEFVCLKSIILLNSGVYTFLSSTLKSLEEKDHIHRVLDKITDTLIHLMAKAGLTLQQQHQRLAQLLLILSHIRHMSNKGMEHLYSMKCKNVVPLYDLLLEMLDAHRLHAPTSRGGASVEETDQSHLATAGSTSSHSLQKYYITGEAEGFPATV
SMILES,Potency [1],Potency [2],Potency [3],Potency [4],Potency [5],Potency [6],Potency [7],Potency [8],Potency [9],Potency [10],Potency [11],Potency [12],Potency [13],Potency [14],Potency [15],Potency [16],Potency [17],Potency [18],Potency [19]
NC1CCCCC1N (stereo not drawn),inactive,inactive,inactive,inactive,inactive,inactive,inactive,inactive,inactive,–,–,–,–,–,–,–,–,–,–
NC(=O)NC(N)=O,inactive,inactive,inactive,inactive,–,inactive,inactive,inactive,inactive,inactive,inactive,inactive,inactive,inactive,inactive,inactive,inactive,–,–
C=C(CC(=O)O)C(=O)O,inactive,inactive,inactive,inactive,inactive,inactive,inactive,inactive,inactive,inactive,–,–,–,–,inactive,inactive,inactive,–,–
COC(=O)OC,inactive,inactive,inactive,inactive,–,inactive,–,inactive,inactive,inactive,–,–,–,–,inactive,inactive,–,inactive,inactive
CC1(C)[C@@H](O[C@H]2O[C@H](C(=O)O)[C@@H](O)[C@H](O)[C@H]2O[C@@H]2O[C@H](C(=O)O)[C@@H](O)[C@H](O)[C@H]2O)CC[C@]2(C)[C@H]3C(=O)C=C4[C@@H]5C[C@@](C)(C(=O)O)CC[C@]5(C)CC[C@@]4(C)[C@]3(C)CC[C@@H]12,inactive,inactive,inactive,inactive,–,inactive,inactive,inactive,–,inactive,–,–,–,–,–,–,inactive,–,–
O=C(c1ccccc1)c1ccc(O)c(O)c1O,inactive,inactive,inactive,inactive,–,inactive,inactive,inactive,inactive,inactive,inactive,61.6 µM [inconclusive] (active),61.1 µM (active),inactive,inactive,–,–,–,–
N[C@@H](Cc1cc(I)c(Oc2ccc(O)c(I)c2)c(I)c1)C(=O)O,inactive,inactive,inactive,inactive,–,inactive,inactive,inactive,inactive,–,23.9 µM [inconclusive] (active) and inactive,9.51 µM [activator] (active) and inactive and 51 µM [fluorescent] (active),37.1 µM (active) and 40.2 µM (active),26.6 µM (active) and inactive and 8.02 µM (active),inactive,–,inactive and 12.7 µM (active),–,inactive
O=C(Cl)c1ccc(C(=O)Cl)cc1,inactive,inactive,inactive,inactive,inactive,inactive,inactive,inactive,inactive,inactive,inactive,inactive,inactive,inactive,inactive,inactive,–,–,inactive
Cc1ccc(Cl)cc1,inactive,inactive,inactive,inactive,inactive,inactive,inactive,inactive,inactive,–,inactive,inactive,inactive,inactive,inactive,inactive,inactive,–,–
Cc1nnc(NS(=O)(=O)c2ccc(N)cc2)s1,inactive,inactive,inactive,inactive,inactive,inactive,inactive,inactive,inactive,–,inactive,inactive,inactive,inactive,inactive,inactive,inactive,–,inactive
CC(=O)CC(=O)N(C)C,inactive,inactive,inactive,inactive,–,inactive,inactive,inactive,inactive,inactive,inactive,inactive,inactive,inactive,–,–,–,inactive,inactive
